Bioassay records: PubChem BioAssay, National Center for Advancing Translational Sciences (NCATS)
A selection: hits, their analogues and other compounds. The true share with any hit is near 0.9%.
TDP1 block: blocks human tyrosyl-DNA phosphodiesterase 1. Q9NUW8. recombinant TDP1, AlphaScreen DNA substrate cleavage. Potency, µM (titrated, usually from 130 µM), without a hit: top-dose activity change, negative = inhibition, most hits filed as inhibitors. actives 0.28% (n = 350,000). AID 485290; note: nearly all actives have a fitted effect of over 40% in size
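Tdp1 1 nM final; 15 min RT w/ cpd; substrate 15 nM, 5 min; beads 10 ug/ml, 10 min; AlphaScreen read. Neg ctrl: no enzyme.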
BLM helicase inh: inhibitors of human Bloom syndrome helicase BLM; actives 0.2% (n = 350,000); AID 2528; Potency, µM (doses to about 56.1 µM), inactives show at the highest dose activity change, negative = inhibition, actives largely listed as inhibitors; recombinant BLM DNA unwinding, fluorescence dequenching; P54132;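 note: plate controls were vehicle for no effect and no enzyme for full effect; nearly all actives have a fitted effect of over 35% in size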
Lamin A splicing: modulators of lamin A splicing | HeLa LMNA splicing GFP/RFP minigene ratio, 48 h | Potency, µM (titrated, usually from 46.1 µM), inactives show at the top dose ratio change, negative = inhibition, hits mostly inhibitors | actives 0.01% (n = 200,000) | AID 1487; active = well fitted inhibition curve with a large enough effect in the signal ratio, with a control signal flat, not every such curve was filed as active; inconclusive = small, poorly fitted or top-dose-only effect, or effect the other way, or a change in a side signal; the % refers to the signal ratio
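S3 HeLa stable clones carrying a lamin A-EGFP splicing minigene plus DsRed2 were seeded at 600 cells/well in Opti-MEM with 2% FBS, pin-dosed and incubated 48 h at 37°C. Acumen cytometry (488 nm) gave the GFP/RFP total-intensity ratio.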
KAT2A inh: inhibitors of human GCN5L2 histone acetyltransferase | Q92830 | GCN5L2 HAT assay, ThioGlo1 CoA-SH fluorescence | Potency, µM (highest dose often 58.9 µM), for the others: top-dose activity change, negative = inhibition, usual class: inhibitors | actives 0.21% (n = 390,000) | AID 504327
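Fluorescence readout, Ex340nm/Em540nm: ThioGlo1 (50uM final) reacts with free CoA thiol released as 20nM GCN5L2 acetylates H3(1-25) peptide (75uM) using acetyl-CoA (70uM). Compound and enzyme sat 15 min beforehand; 20 min room-temperature reaction.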
APE1 inh: inhibitors of human APE1 endonuclease; P27695; recombinant APE1, TAMRA/BHQ-2 abasic DNA cleavage fluorescence; Potency, µM (titrated, usually from 65.8 µM), for inactives: at the highest dose activity change, negative = inhibition, most hits filed as inhibitors; actives 0.35% (n = 350,000);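 note: plate controls were vehicle for no effect and reference inhibitor for full effect; nearly all actives have a fitted effect of over 55% in size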
Target sequence (P27695 whole entry, looked up): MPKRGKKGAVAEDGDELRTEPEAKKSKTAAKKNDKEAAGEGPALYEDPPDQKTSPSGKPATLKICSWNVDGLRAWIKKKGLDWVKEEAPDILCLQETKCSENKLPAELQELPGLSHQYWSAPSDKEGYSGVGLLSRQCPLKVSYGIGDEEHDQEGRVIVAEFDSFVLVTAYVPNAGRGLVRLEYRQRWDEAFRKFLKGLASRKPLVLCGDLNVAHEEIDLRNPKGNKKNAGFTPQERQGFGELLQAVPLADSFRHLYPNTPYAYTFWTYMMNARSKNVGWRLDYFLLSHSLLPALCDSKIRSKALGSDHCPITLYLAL
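Kinetic fluorescence read (525 ex/598 em nm, three reads 60 s apart) of AP-site incision; signal = third minus first read. Enzyme 0.75 nM, dual-labelled THF duplex 50 nM, compound preincubation 15 min RT.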
RECQ1 helicase: inhibitors of human RECQ1 DNA helicase | P46063 | RECQ1 DNA unwinding, red fluorescence kinetic read | Potency, µM (titrated, usually from 57.3 µM), without a hit: top-dose activity, negative = inhibition, hits mostly inhibitors | actives 0.54% (n = 240,000) | AID 2549;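 note: plate controls were vehicle for no effect and no enzyme for full effect; nearly all actives have a fitted effect of over 30% in size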
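50 nM RECQ1T1 preincubated 15 min with compound in Tris pH 8.0 buffer with MgCl2, DTT, Tween-20 and 2.5 ug/ml poly(dI-dC); started with 200 nM TAMRA/BHQ-2 forked duplex and 2 mM ATP. Unwinding read as fluorescence (525/598 nm), two reads 2 h apart.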
An asterisk follows results filed as active; i = inactive; u = inconclusive; x = not tested or not shown; [ ] = another dose, or the depositor's remark. Unless noted, calls come from the whole dose curve; as a rule, active = well fitted curve in the direction sought with a large enough effect; inconclusive = small, poorly fitted or top-dose-only effect, or another doubt; inactive = no such curve, though single readings can be large; an effect the other way counts as inactive or inconclusive. Unless noted, % is set by controls: 0 for no effect and ±100 for the full control effect; potency is the fitted concentration of half-maximal effect.

SMILES	TDP1 block	BLM helicase inh	Lamin A splicing	KAT2A inh	APE1 inh	RECQ1 helicase
COc1ccc(C(=O)N(Cc2ccccc2)Cc2ccccc2)c(O)c1	-1%	x	x	x	x	x
COc1cccc(C2c3c(ncn(-c4ccccc4-c4ccccc4)c3=N)Oc3ccc4ccccc4c32)c1 (configuration not stated)	1%	x	x	x	x	x
O=C(c1ccc(=O)oc1)N1CCCc2ccccc21	18µM*	u	11%	u	32µM*	u
Cc1ccc(NC(=O)C(c2ccccc2)N2CCN(CC(=O)N3CCOCC3)CC2)cc1Cl (configuration not stated)	28µM*	x	x	-9%	11µM*	x
COc1cc(/C=C/C(=O)OCC(=O)Nc2ccc(Cl)cn2)ccc1O	28µM*	x	x	-2%	u	x
OC[C@@H]1O[C@H](OC2[C@@H](O)[C@@H](O)[C@@H](O)O[C@@H]2CO)[C@H](O)[C@@H](O)[C@@H]1OC1O[C@H](CO)[C@@H](O)[C@H](O)[C@@H]1O (some centres not stated)	10%	6%	x	6%	5%	13%
O=C(Nc1ccc(Br)cc1)c1cc([N+](=O)[O-])cc([N+](=O)[O-])c1	x	-5%	x	-21%	-3%	x
CN1C(=O)N(C)C2=NNC=NC2(O)C1=O (configuration not stated)	x	28µM*	x	x	13%	-3%
CSc1nsc(/C=C/Nc2ccc(C(=O)O)cc2)c1C#N	7%	28µM*	17%[9.22 µM]	-16%	u	-6%
CC(C)c1cccc(-c2ccc3c(c2)S(=O)(=O)c2cccc(C(=O)NCc4ccccc4Cl)c2C3=O)c1	-1%	x	x	-15%	7%	x
COC(=O)c1c(NC(=O)CN2C(=O)NC3(CCC(C)CC3)C2=O)sc2c1CCC2 (configuration not stated)	-7%	x	x	-1%	-2%	x
CC1CCCC(C)N1C(=O)COC(=O)/C=C/c1ccc(Br)o1 (configuration not stated)	11µM*	x	x	-23%	-45%	x
Cc1ccc[n+](-c2nc([O-])sc2C=O)c1	28µM*	-8%	-15%[46 µM]	-14%	-11%	i
O=C(N/N=C/c1cc(Br)c(Br)o1)c1ccc2c(c1)OCCO2	1%	3%	x	-14%	32µM*	u
Cc1ccc(C)c(Cn2nnc(C(=O)Nc3ccc4c(c3)OCCO4)c2N)c1	9%	x	x	0%	18%	x
CCOC(=O)c1cn(-c2nc(-c3ccc(Cl)c(Cl)c3)cs2)c2c(F)c(N3CCOCC3)c(F)cc2c1=O	2%	-5%	5%	2.5µM*	16%	i
Cc1cc(NC(=O)c2cc(-c3ccc(C)s3)nc3ccccc23)no1	-6%	3%	1%	28µM*	-9%	0%
O=C(CCCN1C(=O)S/C(=C\C=C\c2ccccc2)C1=O)Nc1ccc(C(=O)O)cc1	35µM*	-6%	x	-14%	7%	x
O=C(Nc1ccc2nsnc2c1)N1CCCCCC1	6%	-2%	20%	-16%	-1%	i
O=C(NCc1ccc(F)cc1)n1cc(P(=S)(c2ccccc2)c2ccccc2)c2ccccc21	0%	x	x	x	x	x
CC[C@@H]1/C=C(\C)C[C@H](C)C[C@H](OC)[C@H]2O[C@@](O)(C(=O)C(=O)N3CCCC[C@H]3C(=O)O[C@H](/C(C)=C/[C@@H]3CC[C@H](Cl)[C@H](OC)C3)[C@H](C)[C@@H](O)CC1=O)[C@H](C)C[C@@H]2OC	x	0%	x	-5%	x	x
O=C(O)c1cccc(-n2cccc2/C=C\[N+](=O)[O-])c1	x	6%	x	u	13µM*	-28%
O=C(O)C(c1ccccc1)N1C(=O)/C(=C\c2ccc(-c3ccc(Br)cc3)o2)SC1=S (configuration not stated)	x	32µM*	x	u	u	x
COC(=O)c1c(C)cc(O)cc1O	2%	-9%	21%	-8%	10%	-7%
COc1ccc(Nc2nc(-c3ccccc3)nc3ccccc23)cc1	x	-14%	x	-14%	5%	x
SMILES	TDP1 block	BLM helicase inh	Lamin A splicing	KAT2A inh	APE1 inh	RECQ1 helicase
Cc1ccc(CNC(=O)c2sc3nc4n(c(=O)c3c2C)CCCC4)cc1	6%	-12%	20%[46 µM]	-21%	x	x
Cc1ccc(NC(=O)CN2C(=O)CC(c3ccco3)Sc3ccccc32)cc1Cl (configuration not stated)	-3%	0%	x	-1%	x	x
Oc1ccc(/C=N/Nc2ccnc3cc(Cl)ccc23)cc1O	9%	28µM*	x	-21%	u	-21%
O=C(Nc1cccc(C(F)(F)F)c1)Nc1cc(Cl)ccc1C(=O)O	9%	-3%	x	22µM*	-2%	-12%
Cc1ccc(Cl)cc1NS(=O)(=O)c1cc2c(cc1F)NC(=O)CC2	-6%	x	x	x	x	x
CC(=O)Nc1ccc(N/C=C/C(=O)c2ccc(Cl)cc2)cc1	32µM*	-13%	x	-8%	21%	x
COc1cccc(NC(=O)N2CCN3CCCCC3C2)c1 (configuration not stated)	-4%	1%	10%[46 µM]	1%	x	x
Nc1cc2nsnc2cc1Br	-6%	4µM*	17%	u	u	u
COc1ccc(C#Cc2c(C=O)n(C)c3ccccc23)cc1	x	x	x	-6%	22%	x
COc1ccc(-c2ccc3c(c2)S(=O)(=O)c2cccc(C(=O)NCCOc4ccccc4Cl)c2C3=O)cc1OC	28µM*	x	x	0%	-22%	x
NC(=S)NS(=O)(=O)c1ccc(N)cc1	x	2%	x	-4%	x	x
CC(C)(C)OC(=O)C[C@H]1C/C=C\C[C@H](CC(=O)N[C@@H](CO)Cc2ccccc2)C(=O)N[C@H](C(C)(C)C)COC1=O	0%	x	x	1%	13µM*	x
COc1ccc(-c2ccc(C(C)=O)cc2)cc1C1C2C=CCCC2(C)C(=O)N1Cc1ccccc1 (configuration not stated)	7%	-5%	x	x	1%	i
CCOC(=O)c1c(NC(=O)CSc2cn(CCNC(=O)c3c(F)cccc3F)c3ccccc23)sc2c1CCCC2	8%	-9%	x	1%	x	x
Cc1nc2c(c(C)c1CCC(=O)N1CCN(c3ccccc3)CC1)c(=O)n(C)c(=O)n2C	5%	-16%	x	3%	x	x
O=C(O)COn1c(-c2ccccc2)nc2ccc([N+](=O)[O-])cc21	25µM*	-21%	u	-4%	u	i
CC(C)(C)n1ncc2c(=O)n(Cc3ccccc3C#N)cnc21	x	x	x	x	0%	x
NCC(=O)N[C@@H](CCCN=C(N)N)C(=O)NCC(=O)N[C@@H](CC(=O)O)C(=O)N[C@@H](CO)C(=O)N1CCC[C@H]1C(=O)O	10%	0%	x	-7%	-1%	7%
